From PMC7862700, “An all-to-all approach to the identification of sequence-specific readers for epigenetic DNA modifications on cytosine”

Assays:
Experiment in all cases: DAPPL (digital affinity profiling via proximity ligation, sequencing); 10 mM Tris-HCl pH 7.5, 50 mM NaCl, 1 mM DTT, 4% glycerol, room temperature, 30 min; GST-TFs on glutathione beads, 16-mer random dsDNA library, 0.1% formaldehyde crosslink after washing; high values mean tight binding
Settings in all cases: protein: recombinant; tags: N-terminal GST; dsDNA, one strand shown
FLI1 = molecular target: T1, FLI1 (Homo sapiens, UniProt Q01543 1-452)
T1 sequence: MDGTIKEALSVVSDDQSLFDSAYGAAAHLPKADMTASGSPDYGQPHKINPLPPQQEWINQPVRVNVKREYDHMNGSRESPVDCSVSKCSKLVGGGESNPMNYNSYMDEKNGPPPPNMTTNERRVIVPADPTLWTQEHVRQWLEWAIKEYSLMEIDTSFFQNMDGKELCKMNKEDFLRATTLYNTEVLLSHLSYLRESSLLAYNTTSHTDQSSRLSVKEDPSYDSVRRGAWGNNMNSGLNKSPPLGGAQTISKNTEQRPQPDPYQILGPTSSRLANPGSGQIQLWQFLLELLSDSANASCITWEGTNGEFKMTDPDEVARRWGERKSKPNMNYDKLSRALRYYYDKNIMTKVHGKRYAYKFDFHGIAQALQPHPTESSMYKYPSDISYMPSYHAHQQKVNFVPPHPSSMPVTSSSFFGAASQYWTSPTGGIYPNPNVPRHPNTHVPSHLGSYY
Procedure, shortened: (§1)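 Human transcription factors were made in yeast as GST fusions, captured on glutathione beads and barcoded with DNA. With a tag-only sample included, the pool was incubated with 200 nmole of a random double-stranded 16-mer DNA library in Tris/NaCl/DTT/glycerol buffer at room temperature for 30 min, then crosslinked with 0.1% formaldehyde after washing, ligated by proximity, amplified and sequenced. For binding signal, each hexamer's read frequency for a factor is divided by its frequency for the tag-only sample.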

ELK1 = molecular target: T2, ELK1 (Homo sapiens, UniProt P19419 1-428)
T2 sequence: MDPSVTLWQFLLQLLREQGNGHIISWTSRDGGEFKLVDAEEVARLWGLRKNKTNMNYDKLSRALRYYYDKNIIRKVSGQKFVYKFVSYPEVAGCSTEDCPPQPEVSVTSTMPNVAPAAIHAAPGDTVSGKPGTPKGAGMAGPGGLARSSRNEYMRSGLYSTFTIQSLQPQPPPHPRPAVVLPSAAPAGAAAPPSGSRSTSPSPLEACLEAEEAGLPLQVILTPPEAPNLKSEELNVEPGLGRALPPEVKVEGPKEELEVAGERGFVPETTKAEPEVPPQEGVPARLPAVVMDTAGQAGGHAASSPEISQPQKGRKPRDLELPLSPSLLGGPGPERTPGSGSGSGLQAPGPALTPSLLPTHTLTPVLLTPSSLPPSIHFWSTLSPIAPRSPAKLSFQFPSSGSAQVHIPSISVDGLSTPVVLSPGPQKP
Procedure, shortened: as §1

GABPA = molecular target: T3, GABPA (Homo sapiens, UniProt Q06546 1-454)
T3 sequence: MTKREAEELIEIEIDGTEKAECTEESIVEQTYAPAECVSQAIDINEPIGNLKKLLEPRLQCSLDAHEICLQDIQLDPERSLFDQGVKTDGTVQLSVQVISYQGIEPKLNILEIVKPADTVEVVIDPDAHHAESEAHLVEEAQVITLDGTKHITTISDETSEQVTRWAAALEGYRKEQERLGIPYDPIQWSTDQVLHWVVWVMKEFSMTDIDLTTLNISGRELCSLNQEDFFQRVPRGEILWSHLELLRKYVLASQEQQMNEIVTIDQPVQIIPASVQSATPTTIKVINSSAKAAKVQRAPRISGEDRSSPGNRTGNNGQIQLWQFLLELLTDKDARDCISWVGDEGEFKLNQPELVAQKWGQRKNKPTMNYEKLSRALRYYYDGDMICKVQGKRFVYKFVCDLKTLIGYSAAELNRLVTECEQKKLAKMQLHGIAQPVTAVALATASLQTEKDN
Procedure, shortened: as §1

ERG = molecular target: T4, ERG (Homo sapiens, UniProt P11308 1-479)
T4 sequence: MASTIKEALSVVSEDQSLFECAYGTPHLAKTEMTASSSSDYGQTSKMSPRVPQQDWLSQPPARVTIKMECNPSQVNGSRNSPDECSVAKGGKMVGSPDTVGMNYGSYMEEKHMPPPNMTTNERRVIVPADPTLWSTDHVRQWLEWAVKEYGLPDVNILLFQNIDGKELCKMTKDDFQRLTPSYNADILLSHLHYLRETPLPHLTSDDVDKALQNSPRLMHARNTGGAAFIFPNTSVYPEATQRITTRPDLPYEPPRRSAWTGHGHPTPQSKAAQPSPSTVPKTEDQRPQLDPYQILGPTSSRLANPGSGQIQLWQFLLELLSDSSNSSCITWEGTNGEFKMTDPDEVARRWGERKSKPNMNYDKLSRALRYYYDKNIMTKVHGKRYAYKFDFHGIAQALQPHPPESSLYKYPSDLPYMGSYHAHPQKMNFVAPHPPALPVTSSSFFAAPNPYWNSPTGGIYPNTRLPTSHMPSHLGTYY
Procedure, shortened: as §1

ELF1 = ELF1 (Homo sapiens, UniProt P32519 1-619)
Procedure, shortened: as §1

EHF = molecular target: T5, EHF (Homo sapiens, UniProt Q9NZC4 1-300)
T5 sequence: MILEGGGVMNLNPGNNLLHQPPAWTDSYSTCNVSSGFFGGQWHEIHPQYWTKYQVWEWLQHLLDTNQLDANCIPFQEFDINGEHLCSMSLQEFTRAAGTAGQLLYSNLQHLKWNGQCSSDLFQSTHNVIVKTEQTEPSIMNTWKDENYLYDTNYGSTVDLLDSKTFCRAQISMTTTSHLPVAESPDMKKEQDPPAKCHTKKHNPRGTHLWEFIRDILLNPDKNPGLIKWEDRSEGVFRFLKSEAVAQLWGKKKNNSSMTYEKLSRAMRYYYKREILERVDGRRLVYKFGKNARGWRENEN
Procedure, shortened: as §1

SPI1 = SPI1 (Homo sapiens, UniProt P17947 1-270)
Procedure, shortened: as §1

SPIB = SPIB (Homo sapiens, UniProt Q01892 1-262)
Procedure, shortened: as §1

ELK3 = molecular target: T6, ELK3 (Homo sapiens, UniProt P41970 1-407)
T6 sequence: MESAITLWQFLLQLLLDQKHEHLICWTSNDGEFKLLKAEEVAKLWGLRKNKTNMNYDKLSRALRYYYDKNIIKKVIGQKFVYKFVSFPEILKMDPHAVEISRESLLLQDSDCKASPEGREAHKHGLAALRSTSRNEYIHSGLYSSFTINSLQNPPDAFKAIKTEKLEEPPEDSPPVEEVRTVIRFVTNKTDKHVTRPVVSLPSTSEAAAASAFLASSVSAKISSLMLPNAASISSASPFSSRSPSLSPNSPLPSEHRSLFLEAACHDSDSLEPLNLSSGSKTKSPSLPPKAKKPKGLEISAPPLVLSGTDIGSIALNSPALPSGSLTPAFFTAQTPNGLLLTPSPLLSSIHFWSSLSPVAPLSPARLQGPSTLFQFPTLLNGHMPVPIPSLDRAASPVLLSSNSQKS
Procedure, shortened: as §1

FEV = molecular target: T7, FEV (Homo sapiens, UniProt Q99581 1-238)
T7 sequence: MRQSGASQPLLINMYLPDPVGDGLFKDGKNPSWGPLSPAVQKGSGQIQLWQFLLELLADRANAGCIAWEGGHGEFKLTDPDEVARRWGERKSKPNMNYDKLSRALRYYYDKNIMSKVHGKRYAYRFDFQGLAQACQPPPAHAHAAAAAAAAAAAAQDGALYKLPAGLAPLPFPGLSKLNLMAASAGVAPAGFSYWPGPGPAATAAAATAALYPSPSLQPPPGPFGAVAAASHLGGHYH
Procedure, shortened: as §1

ETV5 = ETV5 (Homo sapiens, UniProt P41161 1-510)
Procedure, shortened: as §1

SPIC = molecular target: T8, SPIC (Homo sapiens, UniProt Q8N5J4 1-248)
T8 sequence: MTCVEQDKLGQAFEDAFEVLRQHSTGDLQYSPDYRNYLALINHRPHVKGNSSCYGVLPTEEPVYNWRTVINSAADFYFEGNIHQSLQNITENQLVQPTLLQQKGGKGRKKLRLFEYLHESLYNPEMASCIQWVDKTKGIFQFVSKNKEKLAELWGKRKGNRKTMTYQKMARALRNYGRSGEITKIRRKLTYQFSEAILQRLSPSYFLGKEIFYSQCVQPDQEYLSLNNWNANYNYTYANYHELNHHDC
Procedure, shortened: as §1

ELF4 = ELF4 (Homo sapiens, UniProt Q99607 1-663)
Procedure, shortened: as §1

ELK4 = molecular target: T9, ELK4 (Homo sapiens, UniProt P28324-2 1-405)
T9 sequence: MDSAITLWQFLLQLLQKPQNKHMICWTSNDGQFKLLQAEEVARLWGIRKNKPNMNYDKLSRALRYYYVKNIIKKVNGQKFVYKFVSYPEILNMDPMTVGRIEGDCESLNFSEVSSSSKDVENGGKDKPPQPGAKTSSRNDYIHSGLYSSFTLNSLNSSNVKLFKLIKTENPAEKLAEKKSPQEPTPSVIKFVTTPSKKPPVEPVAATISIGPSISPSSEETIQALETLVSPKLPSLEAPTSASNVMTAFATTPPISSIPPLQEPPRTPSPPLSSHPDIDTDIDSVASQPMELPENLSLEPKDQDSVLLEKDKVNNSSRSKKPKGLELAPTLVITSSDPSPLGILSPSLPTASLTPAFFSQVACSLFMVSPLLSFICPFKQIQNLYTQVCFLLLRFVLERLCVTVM
Procedure, shortened: as §1

ETV2 = molecular target: T10, ETV2 (Homo sapiens, UniProt O00321 1-342)
T10 sequence: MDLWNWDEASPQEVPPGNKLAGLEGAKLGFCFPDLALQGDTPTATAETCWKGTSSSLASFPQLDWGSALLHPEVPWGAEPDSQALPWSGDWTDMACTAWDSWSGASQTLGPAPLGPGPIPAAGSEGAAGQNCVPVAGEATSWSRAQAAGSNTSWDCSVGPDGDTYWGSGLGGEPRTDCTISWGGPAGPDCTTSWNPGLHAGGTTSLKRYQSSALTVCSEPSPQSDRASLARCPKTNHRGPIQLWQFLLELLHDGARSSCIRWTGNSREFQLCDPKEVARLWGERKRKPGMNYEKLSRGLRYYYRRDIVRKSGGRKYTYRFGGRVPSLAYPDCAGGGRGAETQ
Procedure, shortened: as §1

ELF3 = molecular target: T11, ELF3 (Homo sapiens, UniProt P78545 1-371)
T11 sequence: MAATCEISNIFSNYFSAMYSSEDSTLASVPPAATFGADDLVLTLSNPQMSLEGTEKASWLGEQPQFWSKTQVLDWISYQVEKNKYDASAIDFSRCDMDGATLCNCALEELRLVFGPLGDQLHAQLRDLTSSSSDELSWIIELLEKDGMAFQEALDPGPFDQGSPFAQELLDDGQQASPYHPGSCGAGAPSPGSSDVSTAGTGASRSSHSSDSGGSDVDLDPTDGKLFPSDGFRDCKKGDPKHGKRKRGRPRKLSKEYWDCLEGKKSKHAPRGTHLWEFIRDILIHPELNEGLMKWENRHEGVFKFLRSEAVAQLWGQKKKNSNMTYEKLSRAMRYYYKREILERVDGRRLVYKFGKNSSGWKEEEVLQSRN
Procedure, shortened: as §1

CRX = CRX (Homo sapiens, UniProt O43186 1-299)
Procedure, shortened: as §1

ETV1 = ETV1 (Homo sapiens, UniProt P50549 1-477)
Procedure, shortened: as §1

Chain of ETV1 (P50549 whole entry): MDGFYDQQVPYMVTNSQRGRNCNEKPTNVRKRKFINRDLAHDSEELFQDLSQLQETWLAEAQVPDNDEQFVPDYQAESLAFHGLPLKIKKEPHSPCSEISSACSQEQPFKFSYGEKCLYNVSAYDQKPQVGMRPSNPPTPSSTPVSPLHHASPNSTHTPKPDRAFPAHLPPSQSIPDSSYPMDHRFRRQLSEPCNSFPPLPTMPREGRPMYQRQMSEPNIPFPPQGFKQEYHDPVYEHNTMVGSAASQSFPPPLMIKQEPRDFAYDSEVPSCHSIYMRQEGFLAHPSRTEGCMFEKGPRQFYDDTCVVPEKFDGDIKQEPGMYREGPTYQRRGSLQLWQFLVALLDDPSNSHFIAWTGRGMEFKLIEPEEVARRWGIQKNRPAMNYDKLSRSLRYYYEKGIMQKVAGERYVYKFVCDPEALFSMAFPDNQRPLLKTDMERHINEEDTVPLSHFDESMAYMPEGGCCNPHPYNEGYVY
Chain of CRX (O43186 whole entry): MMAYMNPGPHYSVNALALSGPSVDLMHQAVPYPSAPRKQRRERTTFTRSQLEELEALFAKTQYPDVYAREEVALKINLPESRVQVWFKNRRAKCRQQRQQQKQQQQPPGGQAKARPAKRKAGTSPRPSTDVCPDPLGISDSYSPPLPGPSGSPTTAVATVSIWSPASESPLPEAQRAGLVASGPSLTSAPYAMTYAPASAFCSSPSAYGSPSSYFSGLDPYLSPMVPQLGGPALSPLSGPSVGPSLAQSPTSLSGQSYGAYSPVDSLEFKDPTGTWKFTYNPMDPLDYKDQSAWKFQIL
Chain of ELF4 (Q99607 whole entry): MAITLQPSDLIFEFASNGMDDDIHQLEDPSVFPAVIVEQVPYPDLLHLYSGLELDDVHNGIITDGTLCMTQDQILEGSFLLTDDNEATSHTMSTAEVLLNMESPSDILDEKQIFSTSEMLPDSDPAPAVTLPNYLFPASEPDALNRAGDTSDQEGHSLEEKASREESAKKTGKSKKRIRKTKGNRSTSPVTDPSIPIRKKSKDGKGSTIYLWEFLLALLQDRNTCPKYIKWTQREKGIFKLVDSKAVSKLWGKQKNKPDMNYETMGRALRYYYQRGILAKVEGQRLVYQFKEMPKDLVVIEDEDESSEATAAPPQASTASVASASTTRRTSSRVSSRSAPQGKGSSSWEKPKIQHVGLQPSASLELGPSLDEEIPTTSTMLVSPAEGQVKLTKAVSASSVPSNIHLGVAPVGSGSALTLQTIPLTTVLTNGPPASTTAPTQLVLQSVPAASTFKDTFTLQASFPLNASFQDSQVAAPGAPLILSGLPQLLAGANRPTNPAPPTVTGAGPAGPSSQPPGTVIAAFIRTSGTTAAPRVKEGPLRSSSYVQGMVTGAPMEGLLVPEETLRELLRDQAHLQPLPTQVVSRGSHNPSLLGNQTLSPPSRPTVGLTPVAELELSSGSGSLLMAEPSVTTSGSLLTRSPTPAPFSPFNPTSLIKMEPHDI
Chain of ELF1 (P32519 whole entry): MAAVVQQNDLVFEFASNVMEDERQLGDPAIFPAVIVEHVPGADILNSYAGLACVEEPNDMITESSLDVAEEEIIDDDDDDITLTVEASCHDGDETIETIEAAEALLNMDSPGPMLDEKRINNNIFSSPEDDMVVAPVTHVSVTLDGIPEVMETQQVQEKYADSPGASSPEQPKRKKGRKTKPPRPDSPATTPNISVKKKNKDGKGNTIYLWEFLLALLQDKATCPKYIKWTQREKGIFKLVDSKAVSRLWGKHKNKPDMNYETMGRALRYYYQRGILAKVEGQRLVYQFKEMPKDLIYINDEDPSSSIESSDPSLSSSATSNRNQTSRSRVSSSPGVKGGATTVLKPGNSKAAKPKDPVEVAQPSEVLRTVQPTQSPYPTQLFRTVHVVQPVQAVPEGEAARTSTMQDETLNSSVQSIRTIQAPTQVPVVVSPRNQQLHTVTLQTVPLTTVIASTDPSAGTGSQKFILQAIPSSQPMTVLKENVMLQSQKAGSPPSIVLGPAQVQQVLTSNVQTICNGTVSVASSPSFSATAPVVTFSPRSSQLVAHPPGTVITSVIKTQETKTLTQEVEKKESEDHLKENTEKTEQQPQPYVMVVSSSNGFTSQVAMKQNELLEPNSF
Chain of ETV5 (P41161 whole entry): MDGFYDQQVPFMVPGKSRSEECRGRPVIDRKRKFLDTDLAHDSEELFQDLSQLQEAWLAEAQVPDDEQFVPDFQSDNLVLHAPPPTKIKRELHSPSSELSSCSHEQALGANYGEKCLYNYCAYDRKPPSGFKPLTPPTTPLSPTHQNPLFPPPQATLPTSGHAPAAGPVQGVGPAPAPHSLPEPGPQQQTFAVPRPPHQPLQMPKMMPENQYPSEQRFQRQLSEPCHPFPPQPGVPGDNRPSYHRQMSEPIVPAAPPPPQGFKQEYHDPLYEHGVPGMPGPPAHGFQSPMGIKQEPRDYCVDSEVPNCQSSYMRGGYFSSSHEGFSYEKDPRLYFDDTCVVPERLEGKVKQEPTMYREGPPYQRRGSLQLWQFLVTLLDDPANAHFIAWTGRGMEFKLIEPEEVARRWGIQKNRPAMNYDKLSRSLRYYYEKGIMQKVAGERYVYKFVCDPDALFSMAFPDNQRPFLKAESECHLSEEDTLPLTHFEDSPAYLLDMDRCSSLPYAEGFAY
Chain of SPIB (Q01892 whole entry): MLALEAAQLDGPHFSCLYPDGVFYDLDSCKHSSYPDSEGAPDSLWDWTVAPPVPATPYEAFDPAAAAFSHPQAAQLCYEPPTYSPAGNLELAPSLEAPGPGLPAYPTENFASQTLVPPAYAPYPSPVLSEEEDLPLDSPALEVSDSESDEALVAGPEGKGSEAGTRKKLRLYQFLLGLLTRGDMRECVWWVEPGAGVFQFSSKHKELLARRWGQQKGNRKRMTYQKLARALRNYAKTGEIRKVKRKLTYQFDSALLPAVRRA

Row | Sequence | binding signal (FLI1) | binding signal (ELK1) | binding signal (GABPA) | binding signal (ERG) | binding signal (ELF1) | binding signal (EHF) | binding signal (SPI1) | binding signal (SPIB) | binding signal (ELK3) | binding signal (FEV) | binding signal (ETV5) | binding signal (SPIC) | binding signal (ELF4) | binding signal (ELK4) | binding signal (ETV2) | binding signal (ELF3) | binding signal (CRX) | binding signal (ETV1)
1 | AAAGGG | 1.21 fold enrichment (6-mer frequency, TF over GST control) | 1.11 fold enrichment (6-mer frequency, TF over GST control) | 1.22 fold enrichment (6-mer frequency, TF over GST control) | 1.12 fold enrichment (6-mer frequency, TF over GST control) | 1.09 fold enrichment (6-mer frequency, TF over GST control) | 1.2 fold enrichment (6-mer frequency, TF over GST control) | 1.68 fold enrichment (6-mer frequency, TF over GST control) | 1.19 fold enrichment (6-mer frequency, TF over GST control) | 1.1 fold enrichment (6-mer frequency, TF over GST control) | 1.11 fold enrichment (6-mer frequency, TF over GST control) | 1.21 fold enrichment (6-mer frequency, TF over GST control) | 1.22 fold enrichment (6-mer frequency, TF over GST control) | 1.19 fold enrichment (6-mer frequency, TF over GST control) | 1.1 fold enrichment (6-mer frequency, TF over GST control) | 1.05 fold enrichment (6-mer frequency, TF over GST control) | 1.25 fold enrichment (6-mer frequency, TF over GST control) | 1.08 fold enrichment (6-mer frequency, TF over GST control) | 1.26 fold enrichment (6-mer frequency, TF over GST control)
2 | TCCGTT | 1.44 fold enrichment (6-mer frequency, TF over GST control) | 1.61 fold enrichment (6-mer frequency, TF over GST control) | 1.42 fold enrichment (6-mer frequency, TF over GST control) | 1.68 fold enrichment (6-mer frequency, TF over GST control) | 1.34 fold enrichment (6-mer frequency, TF over GST control) | 1.4 fold enrichment (6-mer frequency, TF over GST control) | 1.53 fold enrichment (6-mer frequency, TF over GST control) | 1.53 fold enrichment (6-mer frequency, TF over GST control) | 1.54 fold enrichment (6-mer frequency, TF over GST control) | 1.71 fold enrichment (6-mer frequency, TF over GST control) | 1.49 fold enrichment (6-mer frequency, TF over GST control) | 1.62 fold enrichment (6-mer frequency, TF over GST control) | 1.25 fold enrichment (6-mer frequency, TF over GST control) | 1.48 fold enrichment (6-mer frequency, TF over GST control) | 1.44 fold enrichment (6-mer frequency, TF over GST control) | 1.35 fold enrichment (6-mer frequency, TF over GST control) | 1.13 fold enrichment (6-mer frequency, TF over GST control) | 1.36 fold enrichment (6-mer frequency, TF over GST control)
